Results reported in PubChem BioAssay AID686979 (National Center for Advancing Translational Sciences (NCATS), 2013).
Among all 420,000 compounds or so, about 50,000 (12%) were called active. Inconclusive results (about 26%) are left out. The call rests on the fitted dose curve; in most records, active means well fitted inhibition curve with a large enough effect; inconclusive means small, poorly fitted or top-dose-only effect; inactive means flat fitted curve, though single readings scatter. Shown is part of a subset that was picked to be rich in actives. Entries that show only a call come without a potency.

Experiment: qHTS for Inhibitors of human tyrosyl-DNA phosphodiesterase 1 (TDP1): qHTS in cells in presence of CPT; further: nearly all actives have a fitted effect of over 55% in size
Conditions: chicken DT40 Tdp1-/-;hTDP1 cells + 20 nM CPT, ATP luminescence, 48 h; series mostly up to 46.2 µM
Outline: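 Chicken DT40 Tdp1-/- cells stably complemented with human TDP1 were seeded at 400 cells/well in medium containing 20 nM camptothecin, exposed to pin-transferred compounds, and grown at 37 °C for at least 48 hr. Viability was read as ATP luminescence.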
Potency means the concentration at half of the fitted maximal effect.

Question: Which Potency does the source give for `CN1CC(=O)N=C1N` here?
Answer: inactive

Question: With `COCC(=O)N(C)C[C@H]1Oc2cc(Br)ccc2S(=O)(=O)N([C@H](C)CO)C[C@H]1C` as the compound, how does the Potency read?
Answer: inactive

Question: For `COc1cccc(/C=N/Nc2ncc(C(F)(F)F)cc2Cl)c1O`, which Potency is on record?
Answer: 4.61 µM (active)

Question: Which Potency does the source give for `CC/C(Cc1ccccc1)=N/NC(=O)CCn1nnc2ccccc21` here?
Answer: inactive

Question: For `O=c1cc(Cl)c2ccccc2n1-c1ccccc1`, which Potency is on record?
Answer: inactive

Question: With `Nc1cccc(CCc2nc3ccccc3[nH]2)c1` as the compound, how does the Potency read?
Answer: inactive

Question: With `O=C1NCC(c2ccccc2)(c2ccccc2)C(=O)N1` as the compound, how does the Potency read?
Answer: inactive

Question: With `COc1ccc(N2CCN(C(=O)CNC(=O)c3ccc(Br)o3)CC2)cc1` as the compound, how does the Potency read?
Answer: inactive

Question: For `COc1cc(OC)c(NS(=O)(=O)c2cn(C)cn2)cc1Cl`, which Potency is on record?
Answer: inactive

Question: With `CC(=O)c1ccc(S(=O)(=O)Nc2ccc(-c3ccc4nncn4n3)cc2)cc1` as the compound, how does the Potency read?
Answer: inactive

Question: Which Potency does the source give for `CCOC(=O)Cn1nnnc1C` here?
Answer: inactive

Question: With `O=C(Nc1ccc(NC(=O)c2ccco2)c(Cl)c1)c1cccc([N+](=O)[O-])c1` as the compound, how does the Potency read?
Answer: inactive

Question: Which Potency does the source give for `O=c1c2cccnc2n(Cc2cccc(F)c2)c(=O)n1Cc1ccccc1Cl` here?
Answer: 14.6 µM (active)

Question: With `COc1ccc(-n2cnnc2SCC(=O)Nc2cccc(S(N)(=O)=O)c2)cc1` as the compound, how does the Potency read?
Answer: inactive

Question: Which Potency does the source give for `CCOc1ccc(-c2n[nH]c(C)c2-c2ccccn2)c(O)c1` here?
Answer: inactive

Question: Which Potency does the source give for `CCN(CCCNC(=O)CCn1c(=O)[nH]c2ccsc2c1=O)c1ccccc1` here?
Answer: inactive

Question: With `CC(CNC(=O)c1nnc(Cc2cccc(F)c2)o1)c1ccccc1` (centres undefined) as the compound, how does the Potency read?
Answer: inactive

Question: Which Potency does the source give for `CCc1nc2ccc(C(=O)Nc3cc(-c4ccccc4)ccc3OC)cn2c1N(CC)CC(=O)N(C)C` here?
Answer: 14.6 µM (active)

Question: With `CC12CCC(=O)N1C(C(=O)Nc1ccc(F)c(F)c1F)CS2` (centres undefined) as the compound, how does the Potency read?
Answer: inactive

Question: With `CCOC(=O)c1c(S(=O)(=O)Nc2ccc(CN3CCC(C)CC3)cc2)c(C)n(C)c1C` as the compound, how does the Potency read?
Answer: inactive

Question: Which Potency does the source give for `C[C@]12CC[C@H](O)CC1=CCC1C2CC[C@@]2(C)C1CC[C@@H]2NC(=O)CCC(=O)O` (some centres undefined) here?
Answer: inactive

Question: Which Potency does the source give for `CC(C)N(C(=O)Cn1cc(SCC(=O)N2CCCC2)c2ccccc21)C(C)C` here?
Answer: inactive

Question: For `COc1ccc(Cc2nc3ccc(C(=O)NCc4ccccc4Cl)cc3o2)cc1`, which Potency is on record?
Answer: 16.4 µM (active)

Question: With `COc1ccc(C(=O)NNC(=S)NC(=O)c2ccccc2)cc1` as the compound, how does the Potency read?
Answer: 9.2 µM (active)

Question: With `COc1ccc(/C=C2\CCc3ccccc3C2=O)c(OC)c1OC` as the compound, how does the Potency read?
Answer: 23.1 µM (active)

Question: With `Cc1ccc(NC2CCCN(C(=O)CCC3(C)CC3)C2)cc1C` (centres undefined) as the compound, how does the Potency read?
Answer: inactive

Question: With `COc1ccc(CCC(=O)Nc2ccc(Cl)c(S(=O)(=O)N3CCOCC3)c2)cc1OC` as the compound, how does the Potency read?
Answer: 23.1 µM (active)

Question: Which Potency does the source give for `O=C(Nc1ccc(Cl)cc1)C1Cc2c(-c3ccc4c(c3)OCO4)ccnc2O1` (centres undefined) here?
Answer: 23.1 µM (active)

Question: Which Potency does the source give for `O=C(NNc1nc(N2CCCC2)nc(N2CCCC2)n1)c1ccccc1` here?
Answer: inactive

Question: For `CN(C)Cc1c(O)ccc2occ(C(O)c3ccccc3)c12` (centres undefined), which Potency is on record?
Answer: inactive

Question: Which Potency does the source give for `Cc1cc(C)c2cc(CN(Cc3nnnn3Cc3ccc(F)cc3)C3CCCC3)c(=O)[nH]c2c1` here?
Answer: 14.6 µM (active)

Question: With `CC(=O)c1sc(N/N=C/c2ccc(C(C)C)cc2)nc1C` as the compound, how does the Potency read?
Answer: inactive

Question: Which Potency does the source give for `Cc1cc(CNC(=O)c2cccc([N+](=O)[O-])c2)c2ccccc2n1` here?
Answer: inactive

Question: For `Cn1cccc1C(=O)N1CCc2ccccc2C1`, which Potency is on record?
Answer: inactive
